An excerpt weighted towards active compounds, which were near 8.9% of everything screened.
D3 antag – D3 dopamine receptor (human) antagonism. P35462. D3R cells, DiscoveRx beta-arrestin luminescence, antagonist mode; stronger effect = lower value. max response, negative = inhibition, %. 360,000 tested, 2.5% active. AID 652054; in the data active means max response below about -50%; inconclusive means no clear call, values can overlap the other calls; further: on the % scale 0 is the no-effect control and ±100 the full control effect
Target sequence (P35462 whole entry, looked up): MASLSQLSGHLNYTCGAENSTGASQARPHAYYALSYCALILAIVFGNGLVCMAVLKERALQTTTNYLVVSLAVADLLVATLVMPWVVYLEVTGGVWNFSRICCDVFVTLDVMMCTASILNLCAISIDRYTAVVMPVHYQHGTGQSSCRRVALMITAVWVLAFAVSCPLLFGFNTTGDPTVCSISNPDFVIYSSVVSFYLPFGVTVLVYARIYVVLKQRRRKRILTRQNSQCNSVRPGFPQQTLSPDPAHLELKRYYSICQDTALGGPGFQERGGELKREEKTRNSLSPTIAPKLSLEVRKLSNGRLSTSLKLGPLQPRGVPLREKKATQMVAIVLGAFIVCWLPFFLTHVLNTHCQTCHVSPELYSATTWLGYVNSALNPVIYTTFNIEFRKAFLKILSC
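Cells expressing the human receptor were seeded at 1500 cells/well, incubated overnight at 37 degrees C in 5% CO2, then exposed to library compounds with dopamine controls for 90 minutes at 37 degrees C before luminescent detection.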
KB-V1 cytotox – KB-V1 MDR subline cytotoxicity. KB-V1 MDR cells viability, CellTiter-Glo, 72 h. Potency, µM (titrated, usually from 46.1 µM), actives largely listed as cytotoxic. 400,000 tested, 3.4% active. AID 1347076; further: potency means the concentration at half of the fitted maximal effect; on the % scale 0 is the no-effect control and ±100 the full control effect; nearly all actives have a fitted effect of over 60% in size
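Potencies derive from concentration-effect curves fitted to normalized luminescence (CellTiter-Glo) of KB-V1 cells treated for 72 h at 37 degrees C in phenol-red-free DMEM containing 10% FBS.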
MCF10A rerep – inducers of DNA re-replication in MCF 10A breast cells; MCF 10A DNA re-replication, Hoechst nuclear intensity, 48 h; Potency, µM (top dose mostly 46.1 µM), for the others: top-dose activity, positive = re-replication, usual class: activators; 350,000 tested, 2.9% active; AID 624296; further: potency means the concentration at half of the fitted maximal effect; % of control where 0% means no effect; nearly all actives have a fitted effect of over 50% in size
KB-3-1 tox – KB-3-1 parental cell cytotoxicity; 400,000 tested, 1.4% active; Potency, µM (doses to about 46.1 µM), most hits filed as cytotoxic; KB-3-1 viability, CellTiter-Glo ATP luminescence, 72 h; further: potency means the concentration at half of the fitted maximal effect; on the % scale 0 is the no-effect control and ±100 the full control effect; nearly all actives have a fitted effect of over 60% in size
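Viability of parental KB-3-1 cells, measured by CellTiter-Glo luminescence, followed a 72 h incubation at 37 °C with pinned compounds in phenol-red-free DMEM containing 10% FBS.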
SW480 rerep – DNA re-replication induction in SW480 cells; AID 624297; 340,000 tested, 1.8% active; SW480 DNA re-replication, Hoechst DNA content imaging, 48 h; Potency, µM (titrated, usually from 46.1 µM), for inactives: at the top dose re-replication activation, most hits filed as activators; further: potency means the concentration at half of the fitted maximal effect; % of control where 0% means no effect; nearly all actives have a fitted effect of over 55% in size
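Image-based DNA-content assay: after two days of treatment, nuclei were labelled with the DNA dye Hoechst and imaged, and hits were compounds raising the count of nuclei showing high fluorescence intensity.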
D3 ag – D3 dopamine receptor (human) agonism. D3R DiscoveRx beta-arrestin cells, luminescence, 90 min. max activation, %. 410,000 tested, 0.58% active. AID 652048; in the data active means max activation above about 30%; further: 0% is about no effect
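Cells at 1500/well, incubated overnight, then treated with pinned compounds (dopamine as control) for 90 min at 37 degrees C. DiscoveRx reagent added for 30 - 60 minutes at room temperature; luminescence read.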
Active calls of the source: *; i = inactive; ? = inconclusive; · = no result shown; [ ] = dose if it differs, or a comment. Unless noted, the call rests on the fitted dose curve; in most records, active means well fitted curve in the direction sought with a large enough effect; inconclusive means small, poorly fitted or top-dose-only effect, or another doubt; inactive means no such curve, though single readings can be large; an effect the other way counts as inactive or inconclusive.

SMILES	D3 antag	KB-V1 cytotox	MCF10A rerep	KB-3-1 tox	SW480 rerep	D3 ag
c1ccc(-n2nnc3c(N4CCOCC4)ncnc32)cc1	29	16µM*	?	?	-9%	18
CCC(C)Sc1nc2c(c(=O)[nH]c(=O)n2C)n1Cc1ccc(Cl)cc1 (stereo not drawn)	0	9.2µM*	?	?	13%	11
O=C(c1ccco1)N1CCC(n2nnc3ccccc32)CC1	20	13µM*	6%	i	-4%	0
O=C(CCCCn1c(=O)c2ccccc2n(CC(=O)Nc2ccc(F)cc2F)c1=O)NCCc1ccccc1	·	?	·	i	·	-10
Cc1cc(OCC(=O)NC(C)C)cc(C)c1Cl	-10	i	6%	i	0%	12
COc1ccccc1NS(=O)(=O)c1ccc(OC)c(OC)c1	6	i	-5%	i	-1%	2
CCCCOC(=O)C1C2C=C[C@]3(CN(CCCOC)C(=O)[C@H]13)O2 (stereo partly drawn)	-51*	i	-7%	i	-4%	-3
CCc1ccccc1-n1nnc(-c2nc(-c3ccccc3F)no2)c1C	·	i	·	i	·	-13
COc1ccc(-c2c(C#N)c(N)nc3c2CCC3)cc1	-8	?	2.9µM*	i	21µM*	-1
COc1ccc(-c2cc(C(=O)NCCN3CCOCC3)c3ccccc3n2)c(OC)c1	-55*	?	?	i	?	-23
COc1ccc(N/C=C/C(=O)c2ccc(Cl)cc2)cc1	16	i	?	i	0%	1
CCN(C(=O)CSc1ncc2c(n1)-c1cc(Cl)ccc1N(Cc1ccccc1)S2(=O)=O)c1cccc(C)c1	·	i	·	i	·	1
COc1ccc(CN2CCC(C)(Oc3ccc4c(c3)OCO4)C2)c2ccccc12 (stereo not drawn)	0	?	·	i	·	-7
Cc1c(-c2nsc(NC(=O)c3cccs3)n2)nnn1-c1ccc(Br)cc1	·	i	·	i	·	-20
CC(=O)N1CCN(Cc2nc3cc(NC(=O)c4ccccc4Cl)ccc3n2C)CC1	9	i	0%	i	1%	2
CS(=O)(=O)N1CCN(C(=O)c2csc3ccccc23)CC1	23	i	1%	i	-10%	-4
CN(CCO)c1nc(N)c(C#N)c(CC#N)c1C#N	-20	i	11%	?	2%	-3
Clc1ccc(-c2nnc3n2-c2ccccc2SC3)cc1	-9	i	3%	i	?	-3
CN(C)CCCNC(=O)c1cc2sc3ccccc3c2s1	?	i	7.3µM*	i	?	-20
O=S1(=O)N=C(Oc2ccc(-c3ccccc3)cc2)c2ccccc21	·	i	·	i	·	·
COc1ccc(-n2nc(C(=O)Nc3ccc(C)cn3)c3c4ccccc4n(C)c3c2=O)cc1Cl	·	?	·	i	·	-4
O=C(Nc1ccccc1)c1ccccc1NC(=O)c1ccccc1[N+](=O)[O-]	?	i	1%	i	-6%	-18
CC(=O)N1c2ccc(S(=O)(=O)N3CCC(C(=O)NCc4ccc(C)cc4)CC3)cc2CC1C (stereo not drawn)	20	i	12%	i	6%	1
COc1ccc(CNC(=O)C2CCN(S(=O)(=O)c3ccc4c(ccn4C)c3)CC2)cc1	·	i	·	i	·	7
CCCCN(C)C(=O)c1ccc2c(=O)n3nc(Nc4cc(C)ccc4C)sc3nc2c1	·	i	·	i	·	0
SMILES	D3 antag	KB-V1 cytotox	MCF10A rerep	KB-3-1 tox	SW480 rerep	D3 ag
COc1ccc(OC)c(-c2csc(NC(=O)Cc3ccccc3F)n2)c1	-8	?	21µM*	i	?	5
O=C(Nc1ccc2oc(-c3ccncc3)nc2c1)c1ccc2c(c1)OCCO2	8	i	?	i	?	-2
OCC1CCCN(C2CCN(Cc3nc(Cc4cccc(C(F)(F)F)c4)no3)CC2)C1 (stereo not drawn)	15	i	?	i	?	30*
CC(=O)c1cc(-c2ccccc2)n(CC(=O)N2CCC(C)CC2)c1C	0	5.8µM*	5%	i	-9%	-11
Cn1c(Cc2ccccc2)nnc1SCC(=O)NCCc1ccccc1	0	i	0.58µM*	i	-6%	-4
CCC(C)N1CCN(C(=O)c2cccs2)CC1 (stereo not drawn)	-65*	i	-12%	i	-2%	-17
O=C(c1cccnc1)N1CCN(Cc2ccc3ccccc3c2)CC1	21	?	18µM*	?	0%	2
Cc1ccc(-c2cn(S(=O)(=O)c3ccc(C)cc3)nc2N)cc1	21	13µM*	?	i	-3%	0
Cc1ccc(NS(=O)(=O)c2ccc(Cl)c(NC(=S)NC(=O)C3CCCCC3)c2)cc1Cl	?	i	8.2µM*	i	-66%	-5
CCOC(=O)c1nnc(-c2ccc(C)cc2)nc1Oc1ccccc1Cl	0	i	2.3µM*	i	?	-2
CC(C)(C)NC(=O)C(c1ccc(-c2ccccc2)cc1)n1c(=O)c(-c2cc3ccccc3[nH]2)nc2ccccc21 (stereo not drawn)	26	i	·	?	·	2
CCOc1ccc(CNC(=O)CCc2c(C)nn(-c3ccc(N4CCOCC4)nn3)c2C)cc1	·	i	·	i	·	3
CCN(C(=O)c1ccco1)c1nc(CC(=O)Nc2ccc(Cl)cc2)cs1	4	16µM*	12µM*	i	12µM*	-15
C=CCCC(=O)Nc1nc(C)c(-c2csc(Nc3cc(OC)ccc3OC)n2)s1	70	i	?	?	23µM*	9
COc1ccc(-c2cnc3c(NC=O)cc(-c4cc(OC)c(OC)c(OC)c4)cn23)cc1OC	-6	23µM*	·	?	·	27
COc1ccc(NC(=O)CCCNC(=O)Cn2cnc3sc4c(c3c2=O)CCCC4)c(OC)c1	1	21µM*	1%	i	-2%	-5
Cc1ccc(/C=N/Nc2ncc(Cl)cc2Cl)s1	28	?	-2%	?	5.8µM*	31*
Cc1onc(-c2ccccc2Cl)c1C(=O)Nc1sc2c(c1C(N)=O)CCC(C)C2 (stereo not drawn)	-23	23µM*	29%	?	?	-3
O=S(=O)(Nc1ccc(F)cc1F)c1ccc(-n2cccn2)cc1	·	i	·	i	·	0
Cc1cc(NC(=O)c2ccc(-c3ccccc3[N+](=O)[O-])o2)no1	-20	i	1%	i	-3%	-29
C=CCc1ccc(OCCCNC2CCCC2)c(OC)c1	-20	i	26%	i	?	-14

Screening results as filed in PubChem BioAssay.
